Laboratory results from PubChem BioAssay (Tox21).
Inconclusive results are not listed. A call without a number means that no potency is given here. Calls of active or inactive are those of the source. Calls follow the shape of the dose curve; as a rule, active = well fitted curve in the direction sought with a large enough effect in the repeat runs; inconclusive = weak or mixed curves; inactive = no such curve, though single readings can be large; an effect the other way counts as inactive or inconclusive.

Key:
[1] = qHTS RealTime-Glo MT Cell Viability Assay in HEK293 cells - 0 hour (AID 1224880); also: nearly all actives have a fitted effect of over 45% in size; also: potency is read from the fitted curve at half-maximal effect
Outline: (§1)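 600 HEK293 cells per well, dispensed already mixed with RealTime-Glo MT reagents. Compound dosing came 5 h later. The same wells were read for luminescence at 0, 8, 16, 24, 32 and 40 h of exposure at 37 C.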

[2] = A CellTox Green Cytotoxicity Assay to monitor cytotoxicity in HEK293 cells - 32 hour (AID 1224881); also: nearly all actives have a fitted effect of over 40% in size; also: potency is read from the fitted curve at half-maximal effect
Outline: (§2)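 Dead-cell fluorescence measured kinetically: asymmetric cyanine dye, HEK293, 600 cells/well, 5 h settle, 23 nL cpd/DMSO, 37 C, reads 0–40 h every 8 h.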

[3] = A CellTox Green Cytotoxicity Assay to monitor cytotoxicity in HEK293 cells - 8 hour (AID 1224884); also: nearly all actives have a fitted effect of over 35% in size; also: potency is read from the fitted curve at half-maximal effect
Outline: as §2

[4] = qHTS RealTime-Glo MT Cell Viability Assay in HepG2 cells - 16 hour (AID 1224885); also: nearly all actives have a fitted effect of over 50% in size; also: potency is read from the fitted curve at half-maximal effect
Outline: (§3)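 Cell number in HepG2 cultures estimated from NanoLuc luminescence generated by metabolic reduction of a prosubstrate by living cells. The homogeneous, nonlytic format allowed repeated reads at 0, 8, 16, 24, 32 and 40 h of compound exposure.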

[5] = qHTS RealTime-Glo MT Cell Viability Assay in HEK293 cells - 24 hour (AID 1224886); also: nearly all actives have a fitted effect of over 50% in size; also: potency is read from the fitted curve at half-maximal effect
Outline: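 Homogeneous bioluminescent viability format in HEK293 cells (600 cells/well). Following 5 h at 37 C/5% CO2, 23 nL compound was pintooled; the signal was measured repeatedly during 40 h incubation.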

[6] = qHTS RealTime-Glo MT Cell Viability Assay in HEK293 cells - 8 hour (AID 1224887); also: nearly all actives have a fitted effect of over 50% in size; also: potency is read from the fitted curve at half-maximal effect
Outline: as §1

[7] = A CellTox Green Cytotoxicity Assay to monitor cytotoxicity in HEK293 cells - 16 hour (AID 1224888); also: nearly all actives have a fitted effect of over 35% in size; also: potency is read from the fitted curve at half-maximal effect
Outline: as §2

[8] = A CellTox Green Cytotoxicity Assay to monitor cytotoxicity in HepG2 cells - 32 hour (AID 1224883); also: nearly all actives have a fitted effect of over 50% in size; also: potency is read from the fitted curve at half-maximal effect
Outline: (§4)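 First, HepG2 cells (600/well) mixed with reagent were plated; second, after 5 h at 37 C they received compounds via pintool; third, fluorescence was measured at 0 h through 40 h at 8 h intervals.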

[9] = qHTS RealTime-Glo MT Cell Viability Assay in HepG2 cells - 0 hour (AID 1224889); also: nearly all actives have a fitted effect of over 50% in size; also: potency is read from the fitted curve at half-maximal effect
Outline: as §3

[10] = A CellTox Green Cytotoxicity Assay to monitor cytotoxicity in HepG2 cells - 0 hour (AID 1224882); also: nearly all actives have a fitted effect of over 35% in size
Outline: as §4

Row | SMILES | Potency [1] | Potency [2] | Potency [3] | Potency [4] | Potency [5] | Potency [6] | Potency [7] | Potency [8] | Potency [9] | Potency [10]
1 | O=C(O)C(F)(F)C(F)(F)C(F)(F)C(F)(F)C(F)(F)C(F)(F)C(F)(F)C(F)(F)C(F)(F)C(F)(F)F | inactive | inactive | inactive | inactive | inactive | inactive | inactive |  |  | 
2 | O=S1(=O)OC(c2cc(Br)c(O)c(Br)c2)(c2cc(Br)c(O)c(Br)c2)c2ccccc21 | 10 µM (active) | inactive | inactive | inactive | inactive | inactive | inactive | inactive | 6.34 µM (active) | 
3 | ClCc1ccccc1 | inactive | inactive | inactive | inactive | inactive | inactive | inactive | inactive | inactive | 
4 | NS(=O)(=O)C(F)(F)C(F)(F)C(F)(F)C(F)(F)C(F)(F)C(F)(F)C(F)(F)C(F)(F)F | inactive | inactive | inactive | inactive | inactive | inactive | inactive |  | inactive | 
5 | ClCc1cccc(Cl)c1 | inactive | inactive | inactive | inactive | inactive | inactive | inactive |  | inactive | 
6 | CCCCCCCCCCOC(=O)c1ccccc1C(=O)OCCCCCCCCCC | inactive | inactive | inactive | inactive | inactive | inactive | inactive | inactive | inactive | 
7 | CCOC(=O)CBr | inactive | inactive | inactive | inactive |  |  | inactive | inactive | inactive | 
8 | Nc1nc(=S)[nH][nH]1 | inactive | inactive | inactive | inactive | inactive | inactive | inactive | inactive | inactive | 
9 | O=[N+]([O-])C(Br)(CO)CO | inactive | inactive | inactive |  |  | inactive | inactive |  | inactive | inactive
10 | O=S(=O)(Cl)c1ccccc1 | inactive | inactive | inactive | inactive | inactive | inactive | inactive | inactive | inactive | 
11 | Cc1ccccc1CCl | inactive | inactive | inactive | inactive | inactive | inactive | inactive | inactive | inactive | 
12 | Nc1ccc([N+](=O)[O-])cc1[N+](=O)[O-] | inactive | inactive | inactive | inactive | inactive | inactive | inactive |  | inactive | 
13 | CC(C)N(C(=O)COc1nnc(C(F)(F)F)s1)c1ccc(F)cc1 | inactive | inactive | inactive |  |  | 34.7 µM (active) | inactive | inactive | inactive | 
14 | Sc1ccccc1Cl | inactive | inactive | inactive | inactive | inactive | inactive | inactive |  | inactive | 
15 | C=CC(=O)OC(C)(C)C | inactive | inactive | inactive | inactive | inactive | inactive | inactive |  | inactive | 
16 | CCOc1nc(F)cc2nc(S(=O)(=O)Nc3c(Cl)cccc3Cl)nn12 |  | inactive | inactive | inactive | inactive | inactive | inactive | inactive |  | inactive
17 | O=S(=O)(O)C(F)(F)C(F)(F)C(F)(F)C(F)(F)F |  | inactive | inactive | inactive |  |  | inactive | inactive | inactive | 
18 | CN1[C@@H]2CC[C@H]1CC(OC(=O)c1cc(Cl)cc(Cl)c1)C2 (stereo not given in full) | inactive | inactive | inactive |  |  | inactive | inactive |  | inactive | 
19 | CCCC(Cn1cncn1)c1ccc(Cl)cc1Cl (stereo not given) | inactive |  | inactive |  | 21.9 µM (active) |  | inactive | 49 µM (active) | inactive | 
20 | CC1CC(CC2CCC(N)C(C)C2)CCC1N (stereo not given) | inactive |  | inactive | inactive | 44.4 µM (active) | inactive | inactive |  | inactive | inactive
21 | CC[C@H]1C[C@H]2[C@@H]3CCC4=CC(=O)CC[C@@H]4[C@H]3CC[C@]2(C)[C@H]1O | inactive |  | inactive | inactive |  | inactive | inactive |  | inactive | inactive
22 | IC(I)=C(I)I |  | 54.9 µM (active) | 54.9 µM (active) | 0.776 µM (active) | 6.92 µM (active) | 17.4 µM (active) | 54.9 µM (active) | 13.8 µM (active) |  | inactive
23 | O=C1C(=O)c2cccc3cccc1c23 |  | inactive | inactive | inactive |  |  | inactive | inactive | inactive | 
24 | CC(O)(CS(=O)(=O)c1ccc(F)cc1)C(=O)Nc1ccc(C#N)c(C(F)(F)F)c1 (stereo not given) |  | inactive | inactive |  |  |  | inactive | inactive |  | inactive
25 | O=C(N[C@H](c1ccccc1)[C@@H]1CN2CCC1CC2)c1c(Cl)ccc(C(F)(F)F)c1Cl |  | 78.8 µM (active) | inactive | inactive | 70.2 µM (active) | inactive |  |  | inactive | inactive
26 | CC(c1ccc(O)cc1)(c1ccc(O)cc1)c1ccc(O)cc1 |  | inactive | inactive | inactive |  |  | inactive | inactive |  | inactive

Row | SMILES | Potency [1] | Potency [2] | Potency [3] | Potency [4] | Potency [5] | Potency [6] | Potency [7] | Potency [8] | Potency [9] | Potency [10]
27 | O=C1CN=C(c2ccccc2)c2cc(Cl)ccc2N1CC1CC1 | 16.3 µM (active) | inactive | inactive | inactive |  |  | inactive |  |  | 
28 | O=[Se]=O | inactive |  | inactive | inactive | 17.3 µM (active) | inactive | inactive | 24.4 µM (active) | inactive | 
29 | COP(=S)(Oc1cc(Cl)c(Br)cc1Cl)c1ccccc1 (stereo not given) | inactive | inactive | inactive | inactive |  |  | inactive |  |  | 
30 | O=C(O)C1(c2ccc3c(c2)OC[C@H](Cc2ccc(-c4ccccc4)cc2)[C@H]3O)CCCC1 | inactive | 34.7 µM (active) | 19.5 µM (active) | inactive |  |  |  |  | inactive | 
31 | O=C1c2ccccc2C(=O)C1C(=O)C(c1ccccc1)c1ccccc1 |  | inactive | inactive | inactive | inactive | inactive | inactive |  |  | inactive
32 | Clc1ccc(C(OCCN2CCCCC2)c2ccccc2)cc1 (stereo not given) |  |  | inactive | inactive |  | inactive | inactive |  | inactive | 
33 | COc1ccc(-c2ccccc2)cc1NNC(=O)OC(C)C | inactive |  | inactive |  | 51 µM (active) |  | inactive | inactive | inactive | inactive
34 | Clc1cc(C(Cl)(Cl)Cl)cnc1Cl | inactive |  | inactive | inactive |  |  | inactive | 34.7 µM (active) | inactive | inactive
35 | Clc1cccc2ccccc12 | inactive |  | inactive | inactive | inactive | inactive | inactive | inactive | inactive | inactive
36 | C=CC[C@]1(O)CC[C@H]2[C@@H]3CCC4=CC(=O)CCC4=C3C=C[C@@]21C | inactive |  | inactive |  | 19 µM (active) |  | inactive | inactive |  | 
37 | CO/C=C(/C(=O)OC)c1ccccc1COc1cccc(C(F)(F)F)n1 | inactive |  |  | inactive |  |  | inactive | inactive | inactive | inactive
38 | CNP(=O)(OC)Oc1ccc(C(C)(C)C)cc1Cl (stereo not given) | inactive |  | inactive | inactive |  |  | inactive |  | inactive | inactive
39 | CC(C)(C)c1cc([N+](=O)[O-])cc([N+](=O)[O-])c1O |  | inactive |  | inactive |  | inactive | inactive |  |  | inactive
40 | CC(C)(OO)c1ccccc1 |  | inactive | inactive | inactive | inactive | inactive | inactive |  |  | 
41 | [O-][Cl+]O | inactive |  | inactive | inactive | inactive | inactive | inactive |  | inactive | 
42 | II |  | 38.9 µM (active) | 34.7 µM (active) | 27.5 µM (active) | inactive | inactive | 38.9 µM (active) | 38.9 µM (active) |  | inactive
43 | O=S1OC[C@@H]2[C@H](CO1)[C@]1(Cl)C(Cl)=C(Cl)[C@@]2(Cl)C1(Cl)Cl (stereo not given in full) | inactive |  |  |  |  |  |  |  | inactive | inactive
44 | COP(=O)(OC)O/C(=C/Cl)c1cc(Cl)c(Cl)cc1Cl | inactive | inactive | inactive | inactive |  | inactive | inactive |  | inactive | 
45 | NC(=O)CI | inactive |  |  |  |  | inactive |  |  |  | inactive
46 | COC(=O)C(C)N(C(=O)Cc1ccccc1)c1c(C)cccc1C (stereo not given) |  | inactive | inactive | inactive |  |  | inactive |  | 21.9 µM (active) | inactive
47 | O=[N+]([O-])c1ccc(F)c([N+](=O)[O-])c1 | inactive | inactive | inactive | inactive |  |  | inactive |  | inactive | 
48 | COC1=CC(=O)O[C@@H](CCc2ccccc2)C1 |  | inactive | inactive | inactive | inactive | inactive | inactive |  | inactive | 
49 | C/C(=C\c1ccccc1)[N+](=O)[O-] | inactive |  | inactive |  |  |  | inactive |  | inactive | inactive
50 | COC(C)(C)CCC[C@H](C)C/C=C/C(C)=C/C(=O)OC(C)C | inactive |  | inactive | inactive | inactive |  |  | inactive | inactive | inactive
51 | ClP(Cl)(Cl)(Cl)Cl | inactive |  | inactive |  |  | inactive | inactive |  |  | inactive
